# Test results as given in the supplement of paper PMC10849652.
# The full data set covers some 7,900 targets. This sample favours those with a hit. About 0.6% of all pairs of compound and target were hits. Values without a mark were called inactive.
# Legend:
# Assay in all cases: log2 fold change, soluble protein after heating vs DMSO (PISA); higher = thermal stabilisation; K562 cells, 10 uM, 30 min; active = over 0.2 and 3.5 SD of the protein, either way, in both replicates (recomputed)
# IRAK-1-4 Inhibitor I = compound: C1COCCN1CCN2C3=CC=CC=C3N=C2NC(=O)C4=CC(=CC=C4)[N+](=O)[O-] [IRAK-1-4 Inhibitor I]
# In short: (§1)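 Quantification of soluble protein used TMTpro 16plex LC-MS/MS, with channel sums equalised. Samples were the supernatant after 21,000xg for 90 min of pooled aliquots from K562 cells (2×10^6 cells/mL) treated with 10 μM compound for 30 min, heated for 3 min over 48°C-58°C, and extracted in PBS with 0.5% NP-40 at 4°C. Values, from duplicates, describe thermal stability against control samples on a log2 fold-change scale.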
# ibrutinib = compound: C=CC(=O)N1CCC[C@@H](n2nc(-c3ccc(Oc4ccccc4)cc3)c3c(N)ncnc32)C1 [ibrutinib]
# In short: as §1
# [1] = compound: CC(=O)c1cnc2ccc(-c3cc(Cl)c(O)c(Cl)c3)nc2c1N[C@H]1CC[C@H](CN(C)C)CC1
# In short: as §1
# ralimetinib = compound: CC(C)(C)Cn1c(N)nc2ccc(-c3[nH]c(C(C)(C)C)nc3-c3ccc(F)cc3)nc21 [ralimetinib]
# In short: as §1
# [2] = compound: CC(C)(O)CC(=O)NCCn1ccc2ncnc(Nc3ccc(Oc4cccc(C(F)(F)F)c4)c(Cl)c3)c21
# In short: as §1
# [3] = compound: CC(C)C1=C2N=C(C=C(N2N=C1)NCC3=CC=CC=C3)NCCCCCCN
# In short: as §1
# [4] = compound: CC(C)C[C@@H](C=O)NC(=O)[C@H](CC(C)C)NC(=O)[C@H](CC(C)C)NC(=O)OCc1ccccc1
# In short: as §1
# pinometostat = compound: CC(C)N(C[C@H]1O[C@@H](n2cnc3c(N)ncnc32)[C@H](O)[C@@H]1O)[C@H]1C[C@@H](CCc2nc3cc(C(C)(C)C)ccc3[nH]2)C1 [pinometostat]
# In short: as §1
# [5] = compound: CC1=C(C(CC(=O)N1)C2=CC=C(C=C2)C(F)(F)F)C(=O)NC3=C(C=C4C(=C3)C=NN4)F
# In short: as §1
# [6] = compound: CC1=C(C2=C(C=C1)C(=O)C3=CC=CC=C3N2CCCN)C
# In short: as §1
# UniProt Q9UK41, sequence (Q9UK41 whole entry, looked up): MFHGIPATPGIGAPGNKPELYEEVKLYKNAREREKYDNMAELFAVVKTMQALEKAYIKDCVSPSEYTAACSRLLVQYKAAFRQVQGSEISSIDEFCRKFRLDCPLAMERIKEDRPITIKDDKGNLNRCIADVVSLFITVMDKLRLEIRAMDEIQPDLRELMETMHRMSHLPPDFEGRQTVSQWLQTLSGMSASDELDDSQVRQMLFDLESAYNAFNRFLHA
# UniProt O00258, sequence (O00258 whole entry, looked up): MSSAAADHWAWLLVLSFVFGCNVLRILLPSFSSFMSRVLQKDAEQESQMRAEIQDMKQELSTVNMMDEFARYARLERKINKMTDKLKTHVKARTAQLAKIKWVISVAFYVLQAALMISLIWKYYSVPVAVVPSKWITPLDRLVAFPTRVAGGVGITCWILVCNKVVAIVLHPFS
# UniProt Q15642, sequence (Q15642 whole entry, looked up): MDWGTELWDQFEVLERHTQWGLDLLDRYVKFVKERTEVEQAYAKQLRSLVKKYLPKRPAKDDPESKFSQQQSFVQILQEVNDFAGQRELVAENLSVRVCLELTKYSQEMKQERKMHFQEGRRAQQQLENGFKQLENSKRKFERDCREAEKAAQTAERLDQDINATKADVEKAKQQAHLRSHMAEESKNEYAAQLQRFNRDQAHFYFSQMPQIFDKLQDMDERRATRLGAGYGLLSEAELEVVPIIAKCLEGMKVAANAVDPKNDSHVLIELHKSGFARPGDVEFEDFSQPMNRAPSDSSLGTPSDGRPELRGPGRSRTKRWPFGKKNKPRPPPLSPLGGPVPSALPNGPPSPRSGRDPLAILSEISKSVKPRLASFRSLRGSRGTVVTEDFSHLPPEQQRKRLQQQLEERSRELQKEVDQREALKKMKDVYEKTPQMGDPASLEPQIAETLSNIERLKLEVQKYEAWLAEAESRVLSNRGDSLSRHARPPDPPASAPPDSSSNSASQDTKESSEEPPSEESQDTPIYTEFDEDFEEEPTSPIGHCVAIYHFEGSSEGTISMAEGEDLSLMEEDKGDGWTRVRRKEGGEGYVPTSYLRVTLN
# UniProt P28908, sequence (P28908 whole entry, looked up): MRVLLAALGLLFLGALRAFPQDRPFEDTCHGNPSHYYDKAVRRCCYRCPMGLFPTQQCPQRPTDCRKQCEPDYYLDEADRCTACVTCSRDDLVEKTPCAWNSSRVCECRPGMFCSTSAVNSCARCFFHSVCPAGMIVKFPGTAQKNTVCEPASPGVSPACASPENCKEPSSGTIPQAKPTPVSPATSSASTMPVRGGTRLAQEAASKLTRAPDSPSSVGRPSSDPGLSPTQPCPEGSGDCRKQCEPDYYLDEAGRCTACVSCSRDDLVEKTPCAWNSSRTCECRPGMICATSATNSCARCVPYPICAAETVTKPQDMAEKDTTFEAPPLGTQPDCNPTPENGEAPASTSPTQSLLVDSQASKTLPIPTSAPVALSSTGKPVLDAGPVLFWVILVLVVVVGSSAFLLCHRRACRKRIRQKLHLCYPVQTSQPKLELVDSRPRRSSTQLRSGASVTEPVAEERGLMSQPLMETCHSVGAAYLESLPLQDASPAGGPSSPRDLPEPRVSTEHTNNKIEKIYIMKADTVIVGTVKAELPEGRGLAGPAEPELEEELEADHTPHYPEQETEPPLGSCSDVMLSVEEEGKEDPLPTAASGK
# UniProt Q8NCE0, sequence (Q8NCE0 whole entry, looked up): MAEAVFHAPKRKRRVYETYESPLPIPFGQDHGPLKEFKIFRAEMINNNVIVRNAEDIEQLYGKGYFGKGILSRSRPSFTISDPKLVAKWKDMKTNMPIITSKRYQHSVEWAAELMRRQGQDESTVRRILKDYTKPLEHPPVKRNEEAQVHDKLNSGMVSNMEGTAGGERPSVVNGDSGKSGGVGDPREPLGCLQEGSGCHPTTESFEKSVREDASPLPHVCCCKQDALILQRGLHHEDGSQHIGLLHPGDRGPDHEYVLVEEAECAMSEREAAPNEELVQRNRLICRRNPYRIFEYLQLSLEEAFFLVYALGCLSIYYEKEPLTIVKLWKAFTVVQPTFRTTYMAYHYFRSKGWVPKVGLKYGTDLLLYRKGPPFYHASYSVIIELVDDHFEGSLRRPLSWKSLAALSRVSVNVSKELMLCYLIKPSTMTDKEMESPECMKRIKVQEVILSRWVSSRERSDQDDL
# UniProt Q86WV6, sequence (Q86WV6 whole entry, looked up): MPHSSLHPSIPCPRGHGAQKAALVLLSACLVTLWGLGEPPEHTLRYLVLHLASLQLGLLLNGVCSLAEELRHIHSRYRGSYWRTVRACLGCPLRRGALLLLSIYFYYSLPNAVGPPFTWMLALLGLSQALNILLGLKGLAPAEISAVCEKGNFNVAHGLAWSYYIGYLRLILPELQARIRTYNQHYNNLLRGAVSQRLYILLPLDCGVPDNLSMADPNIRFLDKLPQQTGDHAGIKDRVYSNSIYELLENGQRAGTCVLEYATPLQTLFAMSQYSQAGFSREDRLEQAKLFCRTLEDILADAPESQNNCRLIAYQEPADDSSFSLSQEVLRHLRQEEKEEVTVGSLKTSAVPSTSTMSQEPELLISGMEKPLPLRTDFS
# UniProt Q8N4H5, sequence (Q8N4H5 whole entry, looked up): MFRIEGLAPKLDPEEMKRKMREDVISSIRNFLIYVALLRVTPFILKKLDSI
# UniProt Q6BDS2, sequence (Q6BDS2 whole entry, looked up): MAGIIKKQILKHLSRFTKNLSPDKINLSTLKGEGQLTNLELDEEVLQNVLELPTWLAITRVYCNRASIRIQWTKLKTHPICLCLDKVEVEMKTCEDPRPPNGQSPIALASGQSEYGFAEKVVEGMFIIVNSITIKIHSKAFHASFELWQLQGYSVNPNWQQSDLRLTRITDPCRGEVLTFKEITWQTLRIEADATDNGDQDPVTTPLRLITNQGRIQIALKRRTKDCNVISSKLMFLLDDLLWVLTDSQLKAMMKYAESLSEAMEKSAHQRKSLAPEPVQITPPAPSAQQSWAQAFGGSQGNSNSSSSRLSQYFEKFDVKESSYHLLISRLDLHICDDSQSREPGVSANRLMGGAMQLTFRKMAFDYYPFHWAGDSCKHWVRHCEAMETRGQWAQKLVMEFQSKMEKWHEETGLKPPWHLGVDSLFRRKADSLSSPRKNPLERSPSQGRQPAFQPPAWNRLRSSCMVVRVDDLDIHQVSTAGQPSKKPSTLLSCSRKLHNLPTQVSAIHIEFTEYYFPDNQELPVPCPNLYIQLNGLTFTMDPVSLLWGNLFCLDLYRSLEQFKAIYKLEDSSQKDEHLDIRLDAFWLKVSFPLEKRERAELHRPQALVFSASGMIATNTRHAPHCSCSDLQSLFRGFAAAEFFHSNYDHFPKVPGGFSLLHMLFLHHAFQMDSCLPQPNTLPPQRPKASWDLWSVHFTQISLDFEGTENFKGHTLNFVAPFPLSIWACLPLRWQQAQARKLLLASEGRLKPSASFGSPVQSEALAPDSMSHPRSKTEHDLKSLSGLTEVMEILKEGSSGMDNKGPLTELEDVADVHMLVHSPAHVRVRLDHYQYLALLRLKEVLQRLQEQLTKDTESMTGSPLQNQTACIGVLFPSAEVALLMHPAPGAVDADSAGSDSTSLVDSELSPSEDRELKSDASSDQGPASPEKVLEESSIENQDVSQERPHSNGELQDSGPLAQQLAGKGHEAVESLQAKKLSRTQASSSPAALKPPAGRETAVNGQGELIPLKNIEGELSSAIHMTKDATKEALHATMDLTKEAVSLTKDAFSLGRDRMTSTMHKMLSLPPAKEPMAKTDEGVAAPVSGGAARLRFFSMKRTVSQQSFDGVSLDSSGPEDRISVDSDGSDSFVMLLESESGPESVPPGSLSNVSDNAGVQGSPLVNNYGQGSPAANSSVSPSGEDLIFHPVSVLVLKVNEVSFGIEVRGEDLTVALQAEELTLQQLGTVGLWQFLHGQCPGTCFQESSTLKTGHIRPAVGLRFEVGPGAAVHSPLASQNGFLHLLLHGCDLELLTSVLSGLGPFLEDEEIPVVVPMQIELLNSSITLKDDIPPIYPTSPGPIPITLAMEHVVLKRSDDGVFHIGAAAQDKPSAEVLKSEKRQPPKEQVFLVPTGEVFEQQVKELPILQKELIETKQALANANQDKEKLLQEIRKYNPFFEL
# UniProt Q5R3I4, sequence (Q5R3I4 whole entry, looked up): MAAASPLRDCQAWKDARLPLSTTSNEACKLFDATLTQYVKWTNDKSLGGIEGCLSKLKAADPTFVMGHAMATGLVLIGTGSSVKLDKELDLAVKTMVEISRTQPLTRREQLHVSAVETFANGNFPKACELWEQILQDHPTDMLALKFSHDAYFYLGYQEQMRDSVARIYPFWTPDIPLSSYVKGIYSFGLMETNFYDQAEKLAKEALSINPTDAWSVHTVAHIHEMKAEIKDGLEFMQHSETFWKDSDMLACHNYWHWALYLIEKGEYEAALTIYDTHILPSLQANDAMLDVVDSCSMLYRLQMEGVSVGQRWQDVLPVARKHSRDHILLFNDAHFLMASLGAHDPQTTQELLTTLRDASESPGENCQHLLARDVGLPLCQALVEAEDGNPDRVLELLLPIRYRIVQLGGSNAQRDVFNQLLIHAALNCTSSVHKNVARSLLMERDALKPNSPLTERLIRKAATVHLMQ
# UniProt Q53S58, sequence (Q53S58 whole entry, looked up): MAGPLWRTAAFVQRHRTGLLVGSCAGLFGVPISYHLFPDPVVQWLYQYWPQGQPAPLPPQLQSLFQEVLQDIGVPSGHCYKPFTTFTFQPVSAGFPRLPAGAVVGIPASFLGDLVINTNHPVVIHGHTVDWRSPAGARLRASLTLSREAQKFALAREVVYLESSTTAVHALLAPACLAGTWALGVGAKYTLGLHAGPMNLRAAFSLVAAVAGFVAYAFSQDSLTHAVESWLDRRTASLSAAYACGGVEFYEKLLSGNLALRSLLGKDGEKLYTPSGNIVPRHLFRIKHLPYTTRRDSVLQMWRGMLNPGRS
# UniProt Q9BUB7, sequence (Q9BUB7 whole entry, looked up): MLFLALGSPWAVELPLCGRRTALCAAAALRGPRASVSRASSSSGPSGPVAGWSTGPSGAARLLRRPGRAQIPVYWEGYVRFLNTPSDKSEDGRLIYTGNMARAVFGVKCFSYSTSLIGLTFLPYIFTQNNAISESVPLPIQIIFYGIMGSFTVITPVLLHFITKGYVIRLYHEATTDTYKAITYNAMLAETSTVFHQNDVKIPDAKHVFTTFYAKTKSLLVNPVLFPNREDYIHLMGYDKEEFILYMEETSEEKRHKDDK
Target,log2 fold change (IRAK-1-4 Inhibitor I),log2 fold change (ibrutinib),log2 fold change [1],log2 fold change (ralimetinib),log2 fold change [2],log2 fold change [3],log2 fold change [4],log2 fold change (pinometostat),log2 fold change [5],log2 fold change [6]
WRB (UniProt O00258),0.006,0.014,-0.074,0.004,0.015,0.043,-0.043,-0.032,-0.006,0.011
UTP4 (UniProt Q969X6),0.003,0.002,0.02,-0.07,0.045,0.233 (active),-0.014,-0.017,-0.019,0.343 (active)
TOM1 isoform 2 (UniProt O60784),0.101,0.013,0.028,0.071,-0.017,-0.302,0.033,0.023,-0.006,0.16
TTC38 (UniProt Q5R3I4),0.129,-0.048,0.023,0.017,-0.204,-0.06,-0.195,0.027,-0.081,0.801 (active)
TMEM177 (UniProt Q53S58),0.06,0.079,0.007,-0.068,-0.023,-0.131,0.045,-0.02,-0.007,0.028
TRIP10 isoform 2 (UniProt Q15642),0.09,-0.032,-0.078,0.143,0.004,0.204,-0.118,-0.027,0.118,-0.01
VPS53 isoform 4 (UniProt Q5VIR6),-0.035,0.011,-0.046,-0.022,-0.101,-0.142,0.095,0.076,-0.032,0.036
TOMM5 isoform 2 (UniProt Q8N4H5),0.037,0.01,-0.033,-0.099,-0.048,0.221,0.036,0.148,-0.004,0.003
TOP2A isoform 4 (UniProt P11388),-0.145,0.116,0.154,0.324,0,-0.125,0.261,0.533,0.041,-0.968 (active)
TNFRSF8 (UniProt P28908),0.056,0.046,0.005,-0.143,0.016,0.219 (active),0.074,-0.01,0.003,-0.022
TXNL1 (UniProt O43396),-0.035,-0.014,-0.001,-0.003,-0.03,-0.052,0.278 (active),-0.029,-0.027,0.038
UCHL5 isoform 3 (UniProt Q9Y5K5),-0.012,-0.222,-0.021,0.006,-0.357,-0.143,0.077,-0.044,0.068,0.028
TRABD (UniProt Q9H4I3),-0.046,0.007,-0.032,0.073,0.277,0.416 (active),0.045,0.018,-0.005,-0.005
TMEM173 (UniProt Q86WV6),0.018,-0.105,0.009,0.067,-0.047,-0.006,0.005,0.012,0.009,0.088
UBE3D (UniProt Q7Z6J8),0.029,0.047,0.026,0.015,0.088,0.011,-0.061,-0.012,-0.045,0.051
UHRF1BP1 (UniProt Q6BDS2),0.007,0.023,-0.034,-0.067,0.097,0.258 (active),0.03,0.006,0.001,0.029
WDR4 (UniProt P57081),0.024,-0.052,0.022,-0.033,-0.003,-0.005,-0.072,-0.017,0.019,0.028
TSEN2 (UniProt Q8NCE0),0.073,-0.022,-0.116,-0.034,-0.127,0.033,-0.001,0.004,0.055,0.027
VPS28 (UniProt Q9UK41),-0.052,0.058,-0.018,-0.051,-0.13,-0.189,0.027,0.059,0.075,0.04
TNFRSF10A (UniProt O00220),0.002,0.034,-0.064,-0.072,-0.073,0.043,0.078,-0.002,-0.003,0.021
TMEM70 (UniProt Q9BUB7),0.07,0.068,-0.034,-0.044,-0.095,0.13,0.028,0.019,-0.034,0.086
WAPL isoform 3 (UniProt Q7Z5K2),-0.086,-0.002,-0.05,-0.072,-0.057,-0.339,0.125,0.054,-0.003,-0.056
TMEM161B (UniProt Q8NDZ6),0.06,-0.039,0.008,-0.097,-0.227 (active),-0.052,0.015,-0.002,-0.031,0.022
XPO6 (UniProt Q96QU8),-0.131,0.246,-0.038,0.083,0.434 (active),-0.189,-0.023,0.646 (active),-0.08,0.067
TMEM120A (UniProt Q9BXJ8),-0.066,-0.183,-0.068,-0.003,-0.429,-0.006,-0.078,0.093,-0.065,0.051
TRAPPC6B (UniProt Q86SZ2),-0.022,0.032,-0.001,-0.015,-0.138,0.032,0.032,-0.036,0.004,0.004
TRMT2A (UniProt Q8IZ69),-0.028,0.005,-0.098,0.039,0.013,-0.146,0.034,0.085,0.018,-0.142
VPS13B (UniProt Q7Z7G8),0.05,-0.013,-0.016,-0.042,-0.06,-0.241 (active),0.121,0.007,0.03,0.015
UBLCP1 (UniProt Q8WVY7),-0.029,-0.072,-0.057,-0.104,-0.061,-0.027,0.191,0.017,-0.023,-0.155
